Source: PubChem
The full list was thinned out, with hits kept by preference.
TDP-43 rescue: inhibitors of TDP-43 toxicity in yeast | yeast TDP-43 toxicity rescue, BacTiter-Glo growth, 24 h | Potency, µM (series often up to 46.1 µM), usual class: activators | 45,000 tested, 0.45% active | AID 1347073; active means well fitted activation curve with a large enough effect; further: 0% is about no effect; nearly all actives have a fitted effect of over 55% in size
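TDP-43-expressing yeast, pregrown in raffinose, seeded at OD600 0.02 in galactose medium with compound for 24 hr at 30 deg C. Growth read by BacTiter-Glo luminescence, so rescue of toxicity appears as activation.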
The depositor's hits bear a star; i = inactive. Potency means the concentration at half of the fitted maximal effect.

SMILES | TDP-43 rescue
COc1ccc(NC(=O)c2ccco2)cc1NC(=O)c1cc(Cl)ccc1OC | i
Cc1ccc(-c2nc3ncccc3o2)cc1NC(=O)c1ccccc1Br | i
CCOC(=O)N1CCC(NC(=O)c2ccc3c(c2)N(Cc2cc(C)ccc2C)C(=O)c2ccccc2S3(=O)=O)CC1 | i
O=C(Cc1ccccc1)NNC(=S)NC(=O)c1cccnc1 | i
COc1cc(/C=C/C(=O)O)ccc1OS(=O)(=O)c1ccc(C)cc1 | i
CCOC(=O)c1c(NC(=O)c2cc(OCC)c(OCC)c(OCC)c2)sc2c1CCCCC2 | i
CCN(Cc1ccccc1)C(=O)Cn1c(=O)oc2cc(S(=O)(=O)N3CCCCCC3)ccc21 | i
O=C(Nc1ccccc1C(=O)N/N=C/c1ccccc1)c1ccco1 | i
COc1cc(Cl)c(C)cc1NC(=O)C1CCN(c2nc3ccccc3n3cccc23)CC1 | i
COc1ccc(CNC(=O)c2sc3nc4n(c(=O)c3c2C)CCCC4)cc1 | i
OC[C@@H]1CN(CCNc2ccccc2)C[C@H](n2cnc3c(NCc4ccncc4)ncnc32)O1 | i
Fc1ccc(-n2c(-c3ccco3)nc3nc4ccccc4nc32)cc1 | i
Cc1ccc(-c2csc3nc[nH]c(=S)c23)cc1 | 14µM*
CN(C)c1nc(Oc2ccc(/C=N/O)cc2)nc(N(C)C)n1 | 11µM*
Cc1nc2ccc(NC(=O)c3ccc(=O)[nH]c3)cc2s1 | i
Cc1ccc(-c2noc(CN(C(=O)c3ccc4c(c3)OCO4)C(C)C)n2)cc1 | i
CCn1c2ccccc2c2cc(CN3CCN(Cc4ccccc4Cl)CC3)ccc21 | i
COc1ccc(/C=C/C(=O)O)cc1Cl | 11µM*
CCc1ccccc1NC(=O)CC1NCCNC1=O (stereo not drawn) | i
COCCc1ccc(OC2(C)CCN(Cc3cccc(OCOC)c3)C2)cc1 (stereo not drawn) | i
CCN(CC)c1nc(Oc2ccc(C(=O)NN)cc2)nc(Oc2ccc(C(=O)NN)cc2)n1 | i
CCc1cccc(NC(=O)CNS(=O)(=O)c2ccc3nc(C)sc3c2)c1 | i
COc1ccccc1NC(=O)CCN1CCCCC1 | i
O=c1c2sccc2n(Cc2cc(=O)n3ccccc3n2)c(=O)n1-c1cccc(C(F)(F)F)c1 | i
CCc1cccc(C)c1NC(=O)CCCSc1nc2ccccc2s1 | i
SMILES | TDP-43 rescue
COc1ccc(-n2nc(C(=O)NCC(=O)N3CCN(Cc4ccccc4)CC3)c3ccccc3c2=O)cc1OC | i
CCOc1ccc(CCNCc2c(C(=O)O)n(Cc3ccc(C)cc3)c3cc(OC)ccc23)cc1 | i
CC(C)c1ccc(/C=C/C(=O)NCCC2=CCCCC2)cc1 | i
COc1ccc(NC(=O)Cc2ccsc2)c(OC)c1 | i
CCC(C)C(=O)Nc1nc2ccc(OC)cc2s1 (stereo not drawn) | 11µM*
O=C(Nc1nnc(N2CCCCCC2)s1)Nc1ccccc1C(F)(F)F | i
CC1Cc2ccccc2N1C(=O)COC(=O)Cn1nnc(-c2ccccc2)n1 (stereo not drawn) | i
O=C(NC(=S)NNC(=O)[C@H]1C[C@@H]1c1ccccc1)c1cccc(F)c1 | 13µM*
O=C(Nc1nnc(SCc2ccccc2)s1)c1cc2c(s1)CCCC2 | i
Cc1cccc(NC(=S)NC(C)(C)CC(C)(C)C)c1 | i
COc1cc(/C=C/C(=O)c2ccc3c(c2)OCCO3)cc(Br)c1OCC(=O)N(C)C | 16µM*
Cc1ccccc1CNC(=O)C(C)n1nc(C)n2c(cc3occc32)c1=O (stereo not drawn) | i
O=C(C1=NN[C@@H]2C(=O)N(Cc3ccccc3)C(=O)[C@H]12)c1ccc([N+](=O)[O-])cc1 | i
C=CCn1c(-c2ccccc2OC)n[nH]c1=S | i
CCCCC(=O)N(C)c1c(C)nc2ccc(C(=O)NCc3ccccc3OC)cn12 | i
CC(C)OC(=O)c1c(NC(=O)c2cccc(C(F)(F)F)c2)sc2c1CCCC2 | i
CCc1cccc(C)c1NC(=O)C1=C(C)C(=O)OC12CCC(C)CC2 (stereo not drawn) | i
CC(=O)N1c2ccc3ccccc3c2C(C)CC12CCCCC2 (stereo not drawn) | 14µM*
Cc1cc(F)ccc1NCc1ccccc1[N+](=O)[O-] | i
C[C@H](NC(=O)CCCn1nnc2ccccc2c1=O)C(=O)O | i
O=C(CCCCCn1c(=O)c2sccc2n(CC(=O)Nc2cccc(Cl)c2)c1=O)NCc1ccc2c(c1)OCO2 | i
NC(=S)N/N=C/c1ccc(-c2ccc(Cl)c(Cl)c2)o1 | 11µM*
O=C(CN1CCc2ccccc21)NCc1ccccc1Cl | 13µM*
CC(NC(=O)/C=C/c1ccc(Br)cc1)c1ccccc1 (stereo not drawn) | i
CCOC(=O)COc1ccccc1/C=N/O | i
